The results in this text go back to PubChem BioAssay AID1006 (Sanford-Burnham Center for Chemical Genomics, 2008).

About 3,000 (1.5%) of roughly 200,000 compounds were called active. The list comes from a sample in which actives are over-represented; it also holds similar structures and randomly drawn compounds. Values without a mark were called inactive.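 Rule for the calls: active = inhibition above about 50% when tested at 10 µM (limit read from the data); inactive = the rest.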

The target in this assay is Luciferin 4-monooxygenase (Photinus pyralis) (UniProt P08659). As to the kind of experiment: inhibition of purified FLuc reporter enzyme – biochemical, luminescence, ATPLite, artefact control for luciferase-based inhibitor screens, primary screen (AID 1006). The conditions noted are these: ATPLite firefly luciferase biochemical luminescence, 10 min; at 10 µM; active compounds read high. A general note: ATP-based viability assays read luminescence as a measure of living cells.
Sequence of Luciferin 4-monooxygenase (Photinus pyralis) (P08659 whole entry, looked up): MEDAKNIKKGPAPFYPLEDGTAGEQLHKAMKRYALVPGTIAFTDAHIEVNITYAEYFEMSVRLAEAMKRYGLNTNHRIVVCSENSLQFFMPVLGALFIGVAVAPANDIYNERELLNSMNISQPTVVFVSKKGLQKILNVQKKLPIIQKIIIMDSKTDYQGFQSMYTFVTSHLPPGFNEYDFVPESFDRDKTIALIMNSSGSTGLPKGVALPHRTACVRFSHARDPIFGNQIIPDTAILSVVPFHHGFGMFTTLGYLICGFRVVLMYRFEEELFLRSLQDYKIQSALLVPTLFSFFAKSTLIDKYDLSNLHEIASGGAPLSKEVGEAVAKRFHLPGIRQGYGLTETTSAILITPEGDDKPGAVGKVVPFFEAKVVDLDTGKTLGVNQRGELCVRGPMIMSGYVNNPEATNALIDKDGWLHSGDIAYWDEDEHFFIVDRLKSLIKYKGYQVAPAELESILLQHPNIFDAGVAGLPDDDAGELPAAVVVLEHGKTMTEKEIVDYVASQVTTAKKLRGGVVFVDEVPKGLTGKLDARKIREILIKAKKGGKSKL
What is called inhibition is the change of the read-out against control, counted positive when it falls. As to `O=C(CSc1nc(O)c(Cc2ccccc2)c(=O)[nH]1)Nc1nc2c(s1)CCCC2`, the inhibition was -3%.

For the compound `COc1ccc(-n2ncc3c(N4CCCc5ccccc54)ncnc32)cc1`, the inhibition was 54.9% (active). `Cc1cccc(/C(N)=N/OC(=O)c2ccccc2Cl)c1`: the inhibition was 89.7% (active). In the case of `COc1ccc(N=Cc2c(O)[nH]c3ccccc23)cc1OC` it was 6%; in that of `FC(F)(F)c1cnc(Oc2ccccc2-c2nnc(-c3ccc(Cl)cc3)o2)c(Cl)c1`, -1.6%; in that of `CCN(CCCNC(=O)CCn1c(=O)[nH]c2ccsc2c1=O)c1ccccc1`, -2.6%. `COc1cccc(/C=C/C(=O)Nc2ccc3c(c2)OCCO3)c1`: the inhibition is 86.5% (active). In the case of `COc1ccccc1-n1ccnc1SCC(=O)NC(C)(C)C`, the inhibition is -7.3%. Then `N/C(=N\OC(=O)c1cc(-c2ccccc2)nc2ccccc12)c1ccncc1`, with 1.6%; and `Cc1nc2cc(NC(=O)NCc3ccccc3)ccc2o1`, with 12%. Turning to `CC(C)CNC(=O)C(=O)Nc1ccc(N(C)C)cc1`, the inhibition is 5.5%. Then `Cc1ccc(S(=O)(=O)Nc2nc(N)n(-c3ccccc3)n2)cc1`, with -5.1%; and `CN(C)C=NC(=O)c1cccn1-c1ncc(C(F)(F)F)cc1Cl`, with -1.5%.

For `COc1cc(CN2CCNC(=O)C2CC(=O)NCCc2ncccc2C)cc(OC)c1` (stereo not given), the inhibition was -1.3%. As to `COc1cc(CNC2CCCCC2)c(Br)cc1OC1CCCC1`, the inhibition is -3.7%. Then `COc1ccc(-c2cc(C(=O)n3cnc4ccccc43)c3ccccc3n2)cc1`, with 36.7%; and `O=C(NCc1ccco1)c1cccn2c(=O)c3c4c(sc3nc12)CCCC4`, with -5.5%. In the case of `O=C(O)c1ccc2c(c1)C(=O)N(c1ccc(/C=C/C(=O)c3ccccc3)cc1)C2=O` it was -0.5%; in that of `Cc1ccc(-c2cc(C(=O)N/N=C/C=C/c3ccco3)c3ccccc3n2)cc1C`, 73.1% (active).

Regarding `Cc1cc(NC(=O)CSc2nc3ccccc3n2CC(C)C)no1`, the inhibition was -5.3%. On to `CN(C)c1nccc(NCc2ccccc2)c1C#N`, for which the inhibition was -1.3%. Then `COc1ccc(C)cc1-n1nnnc1SCc1nc2ccccc2c(=O)[nH]1`, with 0.3%; and `COc1ccc(NC(=O)c2ccc(OC)cc2)cc1`, with 63.1% (active). As to `Cc1ccc(NC(=O)C(=O)NCc2ccc(/C=N/NC(=O)c3c(C)nc4cc(C)ccn34)o2)cc1`, the inhibition is 70.8% (active).

As to `C=CCNc1scc(-c2ccccc2)[n+]1CC=C`, the inhibition was -5.9%. Then `Cc1cc(C)c2c(NC(=O)C3CC3)nn(C)c2n1`, with -5.8%. In the case of `CCN(CC)C(=O)Oc1ccc(OC(=O)N(CC)CC)cc1` it was 1.5%; in that of `COc1ccc(Nc2ncc(F)c(N3CCOCC3)n2)cc1`, 75.2% (active). In the case of `O=C(CCNS(=O)(=O)c1ccc(Br)s1)NCc1ccccc1Cl` it was -3.8%. On to `Cc1ccc(-c2noc(CCC(N)=O)n2)cc1`, for which the inhibition is 0.2%.

Regarding `CC(OC(=O)c1ccc2ccccc2n1)C(=O)c1ccccc1` (stereo not given), the inhibition was 81.1% (active). With `Cc1cccc(NC(=S)N2CCC(O)CC2)c1C`, the inhibition is -0.2%. Regarding `CC/C(O)=C1\C(=O)CC(C)(C)CC1=NCCc1nc2ccccc2[nH]1`, the inhibition is -2.7%. In the case of `O=C(O)COc1ccc(-c2nccc(-c3cccs3)n2)cc1` it was 77.5% (active); in that of `COc1cccc(-c2ccc(SCC(=O)N3CCN(c4ccccc4)CC3)nn2)c1`, -6.1%. Take `CCOc1ccc(NC(=O)c2cc(C)nc3ccccc23)cc1`: the inhibition is -2.9%.

`S=C(NCCc1ccccc1)N1CCCCC1`: the inhibition was 9.6%. In the case of `Cc1cccc(-n2c(C)cc(/C=N/NC(N)=S)c2C)c1` it was 0.5%; in that of `O=C(CN1CCC(O)(c2ccccc2)CC1)Nc1ccc2c(c1)OCCO2`, -7.8%. As to `CCN(CC)c1ccc(C(=O)N/N=C/c2ccc(N3CCOCC3)cc2)cc1`, the inhibition was -7%. With `O=C(O)C1C2CC2CN1C(=O)c1ccc(Cl)cc1Cl` (stereo not given), the inhibition was -5%.

`NC(=O)Cc1nc2scc(-c3ccc(Cl)cc3)c2c(=O)[nH]1`: the inhibition was -1.4%.

Turning to `O=C(O)CC/C(=N\NC(=O)c1ccc(F)cc1)c1ccc(Br)cc1`, the inhibition is -2.4%. Then `CCOC(=O)c1nn(-c2ccccc2F)c2nc(Nc3ccccc3)cc(=O)n12`, with -2.4%; and `Cc1cc(C)cc(C(=O)N(CCc2ccccc2)C2=CC3CCC(C2)N3C)c1` (stereo not given), with -2.2%; and `CC(=O)c1sc(NC(=O)c2cccc3ccccc23)nc1C`, with -4.9%. As to `O=C(c1cc(Cl)cc(Cl)c1)N1CCC(=O)N(C(COCc2ccccc2)Cc2ccccc2)CC1` (stereo not given), the inhibition was -9.5%. In the case of `O=C(Nc1ccn(Cc2ccccc2)n1)c1cccc(F)c1` it was 64.2% (active); in that of `COC(=O)c1ccc(/C=N/OCC(=O)Nc2cc(F)ccc2F)cc1`, 0%. Then `c1ccc(-n2ncc3c(N4CCCC4)ncnc32)cc1`, with 73.9% (active). In the case of `O=c1[nH]c(CN2CCOCC2)nc2cc(Cl)ccc12` it was -3.5%; in that of `Cn1cnnc1SCC(=O)NNC(=O)COc1ccc(Br)cc1`, 3.3%; in that of `O=C(O)/C=C/c1ccc(OCCCF)cc1`, -2.5%.

Regarding `CS(=O)(=O)c1ccc2c(c1)SC1=NC(=O)/C(=C/c3ccco3)C(=N)N12`, the inhibition was 13.2%. In the case of `Cc1ccc(-c2cc(C(=O)NCc3cn(C)nc3C)c3cc(Br)ccc3n2)cc1` it was 10.9%. As to `Cc1ccc(C2=C/C(=C\c3cccnc3)C(=O)O2)cc1`, the inhibition is 52.2% (active). As to `S=c1[nH]nc(/C=C/c2ccccc2)o1`, the inhibition was 7.5%. With `COc1cc(SC)ccc1C(=O)Nc1nc(C)cs1`, the inhibition is 97.7% (active).

In the case of `Cc1ccnc(Nc2nc3ccccc3s2)n1`, the inhibition was 34.9%. As to `Cc1ccnc2nc(C(=O)Nc3nnc(-c4ccccc4)o3)nn12`, the inhibition is -2.4%. Then `CCOc1ccc(-c2ccc(SCC(=O)N3CCOCC3)nn2)cc1`, with 84.4% (active); and `Cc1ccc(NC(=O)C2(N3CCC3=O)CCCCC2)cc1`, with -9%; and `COc1nc(-c2ccc(Cl)cc2)ccc1-c1noc(-c2cccs2)n1`, with -3.8%. In the case of `O=C1OC(c2ccc(Cl)cc2)=N/C1=C\c1cccnc1` it was -3.3%; in that of `NC(=O)C1CCN(C(=O)COc2cccc3cccnc23)CC1`, -10%. In the case of `O=c1c2c(nc3cc(-c4cccc(Cl)c4)[nH]n13)CCCC2`, the inhibition was 74.9% (active). In the case of `O=[N+]([O-])c1ccc2c(c1)C(N1CCOCC1)/C(=C/C1(O)CCCCC1)O2` (stereo not given) it was 0.2%. In the case of `CCc1nnc(NC(=O)c2sc3nc(C)cc(COC)c3c2N)s1` it was -1.1%; in that of `CN(C)/C=C(/C(=O)c1ccccc1)S(=O)(=O)c1ccc(Cl)cc1`, -5.6%; in that of `COc1ccc(C2=NOC(COC(=O)c3ccc4ccccc4n3)C2)cc1` (stereo not given), 3.5%. With `COc1ccc(-c2cc3ccc(OCc4nn[nH]n4)cc3oc2=O)cc1`, the inhibition was 81.4% (active).

Turning to `COc1c(Cl)cc(C(=O)Nc2ccc(Cl)cn2)cc1Cl`, the inhibition was -5.9%. In the case of `COc1cccc(/C=N/NC(=O)c2cccc([N+](=O)[O-])c2)c1OS(=O)(=O)c1ccc(C)cc1` it was -9.9%; in that of `O=C(COc1cc(Cl)c(Cl)cc1Cl)NCCc1ccccn1`, 4.2%. With `N/C(=N\OC(=O)c1ccc2c(c1)OCO2)c1ccc(Br)cc1`, the inhibition is 60.6% (active).

Consider `OC(CNCc1ccc(Cl)c(Cl)c1)c1ccccc1` (stereo not given), for which the inhibition was -8.3%. In the case of `O=C(Oc1cccc(NC2=NS(=O)(=O)c3ccccc32)c1)c1ccncc1`, the inhibition is -2.8%. On to `COc1ccc(C(=O)NC(=S)Nc2ccc(N3CCCC3)cc2)cc1OC`, for which the inhibition was -14.5%.

As to `O=C(Nc1ccc2c(c1)CCC2)c1ccc(Br)s1`, the inhibition is 57.1% (active).

Take `Cc1occc1C(=O)Nc1nnc(C2CCCCC2)s1`: the inhibition was -4%.

Turning to `O=C(Nc1nnc(Cc2ccc(Cl)cc2)s1)c1cccnc1`, the inhibition was 7.5%. Then `CCC(=O)NC(=Nc1nc2ccccc2s1)NC(=O)CC`, with 11.6%. In the case of `CNC(=O)c1cc2c(ccc3ccccc32)oc1=N` it was 7.1%; in that of `Cc1ccc(-c2nc3ccccc3[nH]2)cc1N`, 80.7% (active). In the case of `CN1c2ccccc2-c2nc3ccccc3n2C1c1ccco1` (stereo not given) it was 1.3%. Take `CCc1ccc(-c2cc(C(=O)NN3CCN(C)CC3)c3ccccc3n2)cc1`: the inhibition is 63% (active). With `COc1cccc(-c2nc(S(=O)(=O)c3ccccc3)c(N3CCOCC3)o2)c1`, the inhibition is -0.7%.

`O=C(COC(=O)C1CCCCC1)Nc1ccc([N+](=O)[O-])cc1`: the inhibition is 2.8%.

Turning to `CC(C)C1Nc2c(C(=O)O)cccc2C(Nc2ccccc2C(=O)O)C1(C)C` (stereo not given), the inhibition is 0.1%.

`COc1ccc(NC(=O)C2CCCN(S(=O)(=O)c3cccc4cccnc34)C2)cc1` (stereo not given): the inhibition was -0.5%. Then `CN(C(=O)COc1ccccc1)c1nnc(-c2ccncc2)s1`, with -2.1%; and `Cn1cc([N+](=O)[O-])c(C(=O)Nc2cnn(Cc3ccc(F)cc3)c2)n1`, with -8.5%; and `COc1ccc(/C=C(/CC(=O)Nc2ccc(C)cc2)c2nc3ccccc3s2)cc1`, with -7.9%. Take `Cc1c(NC(=O)CCC2CCCCC2)cc(C(=O)N2CCOCC2)cc1[N+](=O)[O-]`: the inhibition is -6.5%.

Consider `Oc1ccc(-c2[nH]ncc2-c2nc3ccccc3s2)c(O)c1`, for which the inhibition was -7.2%.

`CCNc1nc(-c2cc3ccccc3o2)cs1`: the inhibition was 64.9% (active).

As for `COc1ccc2oc(-c3cccc(NC(=O)CSc4ccc(Cl)cc4)c3)nc2c1`, the inhibition is 3%. In the case of `CCc1ccc(NC(=O)C(=O)N/N=C(\C)CC(=O)NCCOC)cc1` it was 10.5%; in that of `Cc1ccc(C)c(NC(=S)NCC(c2cccnc2)N2CCOCC2)c1` (stereo not given), -5.6%; in that of `CC(C)(C)C1C/C(=C/c2ccco2)C(=O)/C(=C/c2ccco2)C1` (stereo not given), -5.4%.
